The record followed here is PubChem BioAssay (NCI).

Molecules are shown by their SMILES. Compounds without any hit were thinned out: in the full panel of roughly 79,000, 15% have a hit. Unmarked numbers belong to inactive results. Calls of active or inactive are those of the source. Rule as the data show it: active = growth inhibition above about 70%; inactive = the rest.

The nature of one test: NCI Yeast Anticancer Drug Screen. Data for the bub3 strain (AID 167). The note with it: S. cerevisiae bub3 mutant strain, at 50.0 µM, stronger effect = higher value. The procedure, abridged: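 Inhibition values come from growth of compound-treated mutant yeast normalised to vehicle-treated controls.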
For the molecule `COc1ccc(N=N/N=c2\sc3cc(Cl)ccc3n2C)cc1`, the growth inhibition was 5%.
In the case of `O=c1ccc2nc3ccccc3ccc-2c1`, the growth inhibition is 62%.
Same read-out and setting: with `CC(=O)Nc1ccc(O)c(=O)cc1` the figure was 53.9%; with `CC(=O)Oc1c([N+](=O)[O-])cc(-c2ccccc2)cc1[N+](=O)[O-]`, 62.1%; with `Cc1cc(O)c(C)c(C)c1N=Nc1ccccc1`, 63.8%.
For the molecule `CCCCCCCC/C=C\CCCCCCCC(=O)O` (tested in a mixture with another compound), the growth inhibition was 95.3% (active).
Still for that read-out and setting: with `O=S(=O)(Nc1ccc(Cl)cc1)c1ccccc1` the figure was 53.9%.
For `COC(=O)[C@@]12OC[C@]34[C@H]([C@@H](O)[C@@H]1O)[C@@]1(C)CC(=O)C(O)=C(C)[C@@H]1C[C@H]3OC(=O)[C@H](OC(=O)C(Cc1ccccc1)NC(=O)OC(C)(C)C)[C@@H]24` (stereo not given in full), the growth inhibition is 83.3% (active).
On the same count and under the same terms, next, `CSC(=S)n1nc(-c2cccs2)c(N=Nc2ccc(Cl)cc2)c1C(F)(F)F`: 75.3% (active); `CCN1C2=NCCN2S(=O)(=O)c2ccccc21`: -22.1%.
As to `CCCc1cc(-c2ccc(O)c(CCC)c2)ccc1O`, the growth inhibition is 99.7% (active).
The same measure, in the same setting: next, `O=[N+]([O-])c1ccc(-c2cccc(Cl)c2)c([N+](=O)[O-])c1`: 98.8% (active).
The same measure, in the same setting: with `COC(=O)Oc1nn(C(=O)OC)c(=O)c2ccccc12` the figure was 99.5% (active); with `Cc1n(CC(C)C)c2c([n+]1CC(=O)c1ccc([N+](=O)[O-])cc1)C(=O)c1ccccc1C2=O`, 89.9% (active); with `O=C(c1ccccc1)C1C(c2ccccc2)OP(c2ccccc2)(c2ccccc2)(c2ccccc2)C1c1ccccc1` (stereo not given), 99.6% (active).
On the same count and under the same terms, next, `Cc1nc2c(cnn2-c2ccccc2)c(=O)o1`: -0.85%; `CCOC(=O)C(=O)Nc1nc2c(s1)C(=O)c1ccccc1C2=O`: 98.5% (active).
As to `O=C(CCl)OCC(=O)c1ccc(-c2ccccc2)cc1`, the growth inhibition was 19.4%.
The same measure, in the same setting: next, `ICCCCCCCCCC[n+]1ccc2ccccc2c1`: 92.7% (active); `CCC(C)OC(=O)Nc1cccc(Cl)c1` (stereo not given): 1.4%.
With `COc1ccccc1CN1CCCN(Cc2ccccc2OC)C1c1ccccc1F`, the growth inhibition was 78.8% (active).
With `ON=C(CC(O)(C(F)(F)Cl)C(F)(F)Cl)CC(O)(C(F)(F)Cl)C(F)(F)Cl`, the growth inhibition is 99.8% (active).
Take `COC(=O)Cn1/c(=N\N=C(/C)c2ccc(C)cc2)sc2ccccc21`: the growth inhibition was 35.9%.
On to `CCN(CC)CCOc1ccc(NC(=S)Nc2ccc(OCC(C)C)cc2)cc1`, for which the growth inhibition is 76% (active).
The same measure, in the same setting: with `CCCCCCCCCCNC(=O)CBr` the figure was 97.8% (active); with `CN(C)c1ccc(N=Nc2ccc(/C=C3\CCOC3=O)cc2)cc1`, -2.45%; with `CCc1cccc(CC)c1NC(=O)C1=C(C)NC(C)=C(C(=O)Nc2c(CC)cccc2CC)C1c1ccc2c(c1)OCO2`, 89.2% (active).
On the same count and under the same terms, with `Nc1cc2[nH]c(=O)c3cc(Cl)ccc3c2cc1Cl` the figure was -5.15%; with `COc1ccc(OC(C)=O)c2c1CCC=CC2=O`, 65.3%; with `COc1ccc(-c2n[nH]c(C(F)(F)F)c2N=NN(C)C)cc1OC`, 99.4% (active).
On the same count and under the same terms, with `CCC(=NCCCCCCN=C(CC)c1cc(C)cc([N+](=O)[O-])c1O)c1cc(C)cc([N+](=O)[O-])c1O.[Fe]` the figure was 71.7% (active); with `COc1ccc(CN2CCCN(Cc3ccc(OC)cc3)C2Cc2cc(Cl)ccc2OC)cc1`, 56.5%.
Turning to `Cc1cc(Cc2ccc(Cl)cc2)ccc1O`, the growth inhibition was 56.4%.
Turning to `CNCCN[C@@H]1c2cc3c(cc2[C@@H](c2cc(OC)c(O)c(OC)c2)[C@H]2C(=O)OC[C@@H]21)OCO3`, the growth inhibition was 87% (active).
Still for that read-out and setting: next, `Cc1cc(NC(=S)SC(C)C)ccc1Br`: 99.5% (active).
Consider `CC1CC2(C)ON=C(c3ccccc3)N2c2ccccc2S1` (stereo not given), for which the growth inhibition is 87% (active).
With `O=C(Cc1ccccc1)OC(C(=O)c1ccccc1)c1ccccc1` (stereo not given), the growth inhibition is 72.2% (active).
As to `Nc1ccc2ccccc2c1N=Nc1ccccc1`, the growth inhibition is 98.5% (active).
Still for that read-out and setting: with `Clc1ccc(C(c2ccc(Cl)cc2)c2cncnc2)cc1` the figure was 84.2% (active); with `OC(C(=Nc1ccccc1)c1ccccc1)c1ccccc1` (stereo not given), 97.8% (active).

The nature of a further test: NCI Yeast Anticancer Drug Screen. Data for the mlh1 rad18 strain (AID 175). The settings on record: S. cerevisiae mlh1 rad18 strain growth inhibition; at 5.0 µM (retest, dose inferred, filed as 0.5); stronger effect = higher value. A digest of the protocol:
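Vehicle-treated cultures served as the reference for growth inhibition in a yeast strain carrying DNA damage repair alterations exposed to each compound.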
As for `COc1ccc(N=N/N=c2\sc3cc(Cl)ccc3n2C)cc1`, the growth inhibition was 28%.
Consider `O=c1ccc2nc3ccccc3ccc-2c1`, for which the growth inhibition is -117%.
Take `CC(=O)Nc1ccc(O)c(=O)cc1`: the growth inhibition is 19%.
Still for that read-out and setting: next, `CC(=O)Oc1c([N+](=O)[O-])cc(-c2ccccc2)cc1[N+](=O)[O-]`: 6%; `Cc1cc(O)c(C)c(C)c1N=Nc1ccccc1`: -124%.
Take `CCCCCCCC/C=C\CCCCCCCC(=O)O` (tested in a mixture with another compound): the growth inhibition is 0%.
In the case of `O=S(=O)(Nc1ccc(Cl)cc1)c1ccccc1`, the growth inhibition is -5%.
For the molecule `COC(=O)[C@@]12OC[C@]34[C@H]([C@@H](O)[C@@H]1O)[C@@]1(C)CC(=O)C(O)=C(C)[C@@H]1C[C@H]3OC(=O)[C@H](OC(=O)C(Cc1ccccc1)NC(=O)OC(C)(C)C)[C@@H]24` (stereo not given in full), the growth inhibition is 3%.
Same read-out and setting: with `CSC(=S)n1nc(-c2cccs2)c(N=Nc2ccc(Cl)cc2)c1C(F)(F)F` the figure was 19%; with `CCN1C2=NCCN2S(=O)(=O)c2ccccc21`, 20%; with `CCCc1cc(-c2ccc(O)c(CCC)c2)ccc1O`, 96% (active).
Still for that read-out and setting: with `O=[N+]([O-])c1ccc(-c2cccc(Cl)c2)c([N+](=O)[O-])c1` the figure was 2%; with `COC(=O)Oc1nn(C(=O)OC)c(=O)c2ccccc12`, -12%; with `Cc1n(CC(C)C)c2c([n+]1CC(=O)c1ccc([N+](=O)[O-])cc1)C(=O)c1ccccc1C2=O`, 47%.
Still for that read-out and setting: with `O=C(c1ccccc1)C1C(c2ccccc2)OP(c2ccccc2)(c2ccccc2)(c2ccccc2)C1c1ccccc1` (stereo not given) the figure was 84% (active); with `Cc1nc2c(cnn2-c2ccccc2)c(=O)o1`, -115%; with `CCOC(=O)C(=O)Nc1nc2c(s1)C(=O)c1ccccc1C2=O`, 17%.
Take `O=C(CCl)OCC(=O)c1ccc(-c2ccccc2)cc1`: the growth inhibition is 16%.
Take `ICCCCCCCCCC[n+]1ccc2ccccc2c1`: the growth inhibition was 28%.
Turning to `CCC(C)OC(=O)Nc1cccc(Cl)c1` (stereo not given), the growth inhibition is 5%.
Still for that read-out and setting: next, `COc1ccccc1CN1CCCN(Cc2ccccc2OC)C1c1ccccc1F`: 16%; `ON=C(CC(O)(C(F)(F)Cl)C(F)(F)Cl)CC(O)(C(F)(F)Cl)C(F)(F)Cl`: 62%.
The same measure, in the same setting: next, `COC(=O)Cn1/c(=N\N=C(/C)c2ccc(C)cc2)sc2ccccc21`: -20%; `CCN(CC)CCOc1ccc(NC(=S)Nc2ccc(OCC(C)C)cc2)cc1`: 46%.
Regarding `CCCCCCCCCCNC(=O)CBr`, the growth inhibition was 6%.
On the same count and under the same terms, next, `CN(C)c1ccc(N=Nc2ccc(/C=C3\CCOC3=O)cc2)cc1`: -1%.
For the molecule `CCc1cccc(CC)c1NC(=O)C1=C(C)NC(C)=C(C(=O)Nc2c(CC)cccc2CC)C1c1ccc2c(c1)OCO2`, the growth inhibition is 43%.
Same read-out and setting: with `Nc1cc2[nH]c(=O)c3cc(Cl)ccc3c2cc1Cl` the figure was 65%.
Consider `COc1ccc(OC(C)=O)c2c1CCC=CC2=O`, for which the growth inhibition was 14%.
Still for that read-out and setting: next, `COc1ccc(-c2n[nH]c(C(F)(F)F)c2N=NN(C)C)cc1OC`: 99% (active); `CCC(=NCCCCCCN=C(CC)c1cc(C)cc([N+](=O)[O-])c1O)c1cc(C)cc([N+](=O)[O-])c1O.[Fe]`: 11%.
Regarding `COc1ccc(CN2CCCN(Cc3ccc(OC)cc3)C2Cc2cc(Cl)ccc2OC)cc1`, the growth inhibition is 18%.
With `Cc1cc(Cc2ccc(Cl)cc2)ccc1O`, the growth inhibition was 6%.
In the case of `CNCCN[C@@H]1c2cc3c(cc2[C@@H](c2cc(OC)c(O)c(OC)c2)[C@H]2C(=O)OC[C@@H]21)OCO3`, the growth inhibition was 43%.
On the same count and under the same terms, next, `Cc1cc(NC(=S)SC(C)C)ccc1Br`: -3%; `CC1CC2(C)ON=C(c3ccccc3)N2c2ccccc2S1` (stereo not given): 4%.
For `O=C(Cc1ccccc1)OC(C(=O)c1ccccc1)c1ccccc1` (stereo not given), the growth inhibition was 4%.
`Nc1ccc2ccccc2c1N=Nc1ccccc1`: the growth inhibition is 2%.
Turning to `Clc1ccc(C(c2ccc(Cl)cc2)c2cncnc2)cc1`, the growth inhibition was 13%.
The same measure, in the same setting: next, `OC(C(=Nc1ccccc1)c1ccccc1)c1ccccc1` (stereo not given): 39%.
